This passage reports growth results from PubChem BioAssay (NCI).

SMILES strings stand for the structures. This is part of a sample that, as a whole, favours compounds with a hit. Of some 83,000 tested, about 20% had one in any assay.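 Cells were grown in 96-well plates and exposed to the test compound at a single concentration for 48 hours; results are reported as percent growth, with values below 10 considered active.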 Values without a mark were called inactive. The source made the active and inactive calls.

Among the test systems are SR leukemia; RPMI-8226 leukemia; OVCAR-8 ovarian; OVCAR-5 ovarian; OVCAR-4 ovarian; SK-OV-3 ovarian; IGROV1 ovarian; OVCAR-3 ovarian; HS 578T breast; NCI/ADR-RES ovarian.
Assay in all cases: NCI-60 one-dose screen, 48 h (100 = growth as untreated, 0 = no growth, -100 = all killed)
Holding throughout (conditions): 10 µM unless noted

For `Cc1ccc(C2CCCCC2)cc1Br`, the growth with SR leukemia was 91.4%; with RPMI-8226 leukemia it was 100%; in the assay on OVCAR-8 ovarian, 98.4%; in the assay with OVCAR-5 ovarian, 94.3%; in the assay with OVCAR-4 ovarian, 119%; in the assay on SK-OV-3 ovarian, 96.5%. In addition, the growth is 101% in the assay with IGROV1 ovarian, 104% with OVCAR-3 ovarian, 96.4% in the assay with HS 578T breast and 97.7% in the assay with NCI/ADR-RES ovarian.

As for `Cc1ccc(NC(=O)c2ccccc2Cl)cc1`, the growth in the assay with SR leukemia is 92.3%; in the assay with RPMI-8226 leukemia it was 94.8%; in the assay on OVCAR-8 ovarian, 115%; in the assay on OVCAR-5 ovarian, 99.1%; in the assay with OVCAR-4 ovarian it was 107%; in the assay with SK-OV-3 ovarian, 124%. Further, the growth in the assay with IGROV1 ovarian was 93.8%; in the assay on OVCAR-3 ovarian, 122%; with HS 578T breast, 103%; in the assay with NCI/ADR-RES ovarian, 111%.

For `Cc1nc(O)cc(=O)[nH]1`, the growth is 114% in the assay on SR leukemia; 114% in the assay with RPMI-8226 leukemia; 105% in the assay on OVCAR-8 ovarian; 110% with OVCAR-5 ovarian; 114% in the assay on OVCAR-4 ovarian; 121% in the assay with SK-OV-3 ovarian. Also, the growth in the assay on IGROV1 ovarian is 106%; with OVCAR-3 ovarian, 115%; with HS 578T breast, 91.4%; in the assay with NCI/ADR-RES ovarian it was 108%.

For `CCOC(=O)c1c(C)[nH]c(C)c1C=O`, the growth in the assay on SR leukemia was 84.4%; with RPMI-8226 leukemia, 89.7%; in the assay with OVCAR-8 ovarian it was 94.5%; in the assay with OVCAR-5 ovarian, 96.4%; in the assay with OVCAR-4 ovarian, 107%; with SK-OV-3 ovarian, 94%. Besides, the growth in the assay on IGROV1 ovarian was 103%; with OVCAR-3 ovarian it was 112%; with HS 578T breast, 98.9%; in the assay on NCI/ADR-RES ovarian, 107%.

With `CCCCCCCCCCCCCCCCCC(=O)NCCNC(=O)CCCCCCCCCCCCCCCCC`, the growth in the assay with SR leukemia was 0.967% (active); in the assay with RPMI-8226 leukemia, 86.4%; in the assay on OVCAR-8 ovarian it was 98.2%; in the assay on OVCAR-5 ovarian, 94.8%; with OVCAR-4 ovarian, 95%; with SK-OV-3 ovarian it was 84.5%. Further, the growth in the assay with IGROV1 ovarian is 66.3%; with OVCAR-3 ovarian it was 96.9%; in the assay with HS 578T breast, 107%; with NCI/ADR-RES ovarian it was 93.9%.

As to `CN(C)c1ccc(O)c2c1CC1CC3C(N(C)C)C(=O)C(C(N)=O)=C(O)C3(O)C(=O)C1=C2O` (stereo not given), the growth was 24.1% in the assay with SR leukemia; 20.6% with RPMI-8226 leukemia; 38.3% with OVCAR-8 ovarian; 63.4% in the assay with OVCAR-5 ovarian; 57.8% in the assay on OVCAR-4 ovarian; 45.2% in the assay on SK-OV-3 ovarian. Besides, the growth in the assay with IGROV1 ovarian was 38.4%; in the assay with OVCAR-3 ovarian, 46.6%; in the assay with HS 578T breast it was 48.9%; in the assay with NCI/ADR-RES ovarian, 66.7%.

Regarding `C=CCc1cc(OC)c(O)c(OC)c1`, the growth in the assay with SR leukemia was 87.1%; with RPMI-8226 leukemia it was 97.6%; in the assay on OVCAR-8 ovarian, 103%; in the assay with OVCAR-5 ovarian it was 96.8%; with OVCAR-4 ovarian it was 102%; in the assay on SK-OV-3 ovarian it was 103%. The growth in the assay with IGROV1 ovarian is 113%; with OVCAR-3 ovarian, 106%; in the assay on HS 578T breast, 107%; with NCI/ADR-RES ovarian, 99.8%.

On to `CCCNS(=O)(=O)c1ccc(Cl)cc1`, for which the growth with SR leukemia is 98.9%; in the assay with RPMI-8226 leukemia, 99.7%; in the assay with OVCAR-8 ovarian it was 104%; in the assay with OVCAR-5 ovarian, 110%; in the assay on OVCAR-4 ovarian, 102%; in the assay on SK-OV-3 ovarian, 99.6%. In addition, the growth in the assay with IGROV1 ovarian is 105%; in the assay with OVCAR-3 ovarian it was 109%; with HS 578T breast it was 88.1%; with NCI/ADR-RES ovarian, 101%.

Regarding `COCC(N)=O`, the growth is 98.3% with SR leukemia; 103% in the assay on RPMI-8226 leukemia; 108% in the assay with OVCAR-8 ovarian; 101% in the assay with OVCAR-5 ovarian; 120% in the assay on OVCAR-4 ovarian; 105% in the assay on SK-OV-3 ovarian. Besides, the growth with IGROV1 ovarian is 114%; in the assay on OVCAR-3 ovarian it was 106%; in the assay on HS 578T breast, 103%; in the assay on NCI/ADR-RES ovarian, 111%.

Regarding `CC(=O)N(CCCCCCN(C(C)=O)C(C)=O)C(C)=O`, the growth is 99.6% [100 µM] in the assay with SR leukemia; 107% [100 µM] in the assay on RPMI-8226 leukemia; 107% [100 µM] in the assay on OVCAR-8 ovarian; 110% [100 µM] in the assay with OVCAR-5 ovarian; 101% [100 µM] in the assay on OVCAR-4 ovarian; 114% [100 µM] in the assay with SK-OV-3 ovarian. In addition, the growth was 108% [100 µM] with IGROV1 ovarian, 113% [100 µM] in the assay on OVCAR-3 ovarian, 105% [100 µM] in the assay with HS 578T breast and 105% [100 µM] in the assay on NCI/ADR-RES ovarian.

As to `COc1cc(OC)c2cc(C(=O)c3ccc(C#N)cc3)c(=O)oc2c1`, the growth was 89.8% with SR leukemia; 103% in the assay with RPMI-8226 leukemia; 97.1% with OVCAR-8 ovarian; 89.9% in the assay with OVCAR-5 ovarian; 96.3% with OVCAR-4 ovarian; 100% with SK-OV-3 ovarian. Also, the growth in the assay on IGROV1 ovarian is 104%; in the assay on OVCAR-3 ovarian, 107%; in the assay with HS 578T breast, 82.1%; in the assay on NCI/ADR-RES ovarian, 101%.

Consider `COc1ccc(C(=O)/C(=N/Nc2ccccc2)c2ccc(OC)cc2)cc1`, for which the growth in the assay on SR leukemia was 86%; in the assay with RPMI-8226 leukemia it was 92.9%; with OVCAR-8 ovarian, 115%; in the assay with OVCAR-5 ovarian, 94.2%; with OVCAR-4 ovarian, 87.2%; in the assay with SK-OV-3 ovarian, 104%. The growth was 91.5% in the assay with IGROV1 ovarian, 103% in the assay on OVCAR-3 ovarian, 102% in the assay on HS 578T breast and 97.5% in the assay on NCI/ADR-RES ovarian.

Consider `CCC(=O)Oc1ccc2ccccc2c1`, for which the growth in the assay on SR leukemia is 106%; in the assay with RPMI-8226 leukemia it was 100%; in the assay with OVCAR-8 ovarian, 100%; with OVCAR-5 ovarian, 103%; with OVCAR-4 ovarian, 101%; with SK-OV-3 ovarian, 98.9%. For the same molecule, the growth with IGROV1 ovarian was 106%; with OVCAR-3 ovarian, 108%; in the assay with HS 578T breast, 81%; in the assay on NCI/ADR-RES ovarian, 96.8%.

Turning to `CCOC(=O)c1ccc(Nc2sc(C(=O)c3ccc(Br)cc3)c(N)c2C#N)cc1`, the growth with SR leukemia was 18.6%; in the assay on RPMI-8226 leukemia, 18.7%; with OVCAR-8 ovarian, 29.6%; in the assay on OVCAR-5 ovarian, 46.8%; in the assay on OVCAR-4 ovarian it was 70.5%; in the assay with SK-OV-3 ovarian, 11.7%. Besides, the growth was 31.3% with IGROV1 ovarian, -6.38% (active) with OVCAR-3 ovarian, 20.8% in the assay on HS 578T breast and 22% in the assay with NCI/ADR-RES ovarian.

Consider `O=S1(=O)c2ccccc2Oc2ccccc21`, for which the growth in the assay with SR leukemia was 101%; with RPMI-8226 leukemia it was 110%; with OVCAR-8 ovarian, 99.6%; in the assay on OVCAR-5 ovarian, 96.3%; in the assay with OVCAR-4 ovarian, 100%; in the assay with SK-OV-3 ovarian it was 104%. Also, the growth is 105% in the assay on IGROV1 ovarian, 114% in the assay on OVCAR-3 ovarian, 106% in the assay with HS 578T breast and 108% in the assay on NCI/ADR-RES ovarian.
